Measurements taken from PubChem BioAssay (NCI).
About 83,000 compounds went through this panel and 20% of them were active in at least one assay; those are over-represented in the sample as a whole.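 Testing used 96-well plates and a 48-hour single-concentration exposure. Example: -40 means 40% of the starting cells died.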 Unmarked numbers belong to inactive results. Activity calls are given as the source filed them. How the source made its calls: active means growth percent below 10; inactive means the rest.

tested on: A498 renal; experiment: NCI-60 one-dose screen, 48 h (100 = growth as untreated, 0 = no growth, -100 = all killed); conditions: 10 µM unless noted

| SMILES | growth |
| --- | --- |
| CCCCNC(=O)c1ccc(OCC)cc1 | 94.2% |
| N#Cc1ccc(OC(=O)Nc2cc(Cl)cc(Cl)c2)cc1 | -19.7% [100 µM] (active) |
| CCOC(=O)C(C#N)=C1CCN(C)CC1 | 100% |
| COC(CCCl)c1ccc(Cl)cc1 (centres undefined) | 109% |
| CCOc1ccc(C(=O)NCC(C)C)cc1 | 92.1% |
| COc1ccc(C2CCCCC2=O)cc1 (centres undefined) | 99.7% |
| O=S(=O)(c1ccc(NC(=S)NCc2cccnc2)cc1)N1CCCCC1 | 97.3% |
| Cc1ccc(NC(=O)c2ccccc2Cl)cc1 | 79.2% |
| Nc1ccccc1SC1CC(=O)N(c2ccc(Cl)c(Cl)c2)C1=O (centres undefined) | 84.8% |
| OCC1CCC(O)C(CO)N1 (centres undefined) | 91.5% |
| CCCCCCCCNC(=O)C(C)C | 81.5% |
| N#C/C(=C\c1ccc2c(c1)OCO2)c1ccccc1 | 62.7% |

tested on: CCRF-CEM leukemia; experiment: as above; conditions: 10 µM unless noted

| SMILES | growth |
| --- | --- |
| COC(=O)Cc1cc(COC(C)=O)ccc1C | 96.1% |
| Cc1ccc(/C=N/NC(N)=S)s1 | 100% |
| Cc1cc(=O)n(Nc2ccccc2)c(O)c1C#N | 99.8% |
| CN(C)c1ccc(O)c2c1CC1CC3C(N(C)C)C(=O)C(C(N)=O)=C(O)C3(O)C(=O)C1=C2O (centres undefined) | 44.9% |
| C/C(=N\N=C(/C)c1cccc([N+](=O)[O-])c1)c1cccc([N+](=O)[O-])c1 | 96.5% |
| CC(=O)c1ccc(C)cc1 | 108% |
| CCNC(=O)Oc1ccc[nH]c1=O | 99% |
| Cc1nc(C)c(C(=O)O)cc1C(=O)O | 103% |
| CC(CO)(CO)C(=O)O | 93.5% |
| CCOC(=O)CNC | 92.3% |
| COC1CC(OC(=O)c2ccc([N+](=O)[O-])cc2)C(COC(=O)c2ccc([N+](=O)[O-])cc2)O1 (centres undefined) | 98.1% |
| Nc1cccc2cccc(O)c12 | 52.8% |
| CC(CCC#N)(CCC#N)C(=O)c1ccccc1 | 93.3% |
| O=[N+]([O-])c1c(Cl)ncnc1Cl | 99.1% |
| NS(=O)(=O)c1cc(=O)[nH]c(=O)[nH]1 | 103% |
| COc1ccc2c(Cl)cc(NC(=O)Nc3c(C)cccc3C)nc2c1 | 86.5% |
| CC(=O)c1cccc(O)c1 | 106% |
| Cc1nc(O)cc(=O)[nH]1 | 106% |
| Cc1ccc(C)c2c1CCC2=O | -32.7% (active) |
| O=C(OC1CCCC1)c1ccccc1Cl | 107% |
| CC(C)c1ccc(C(=O)OCCCl)cc1 | 107% |
| CCCCNC(=O)c1ccc(OCC)cc1 | 94.9% |
| N#Cc1ccc(OC(=O)Nc2cc(Cl)cc(Cl)c2)cc1 | 2.17% [100 µM] (active) |
| CCOC(=O)C(C#N)=C1CCN(C)CC1 | 99.2% |
| CCOc1ccc(C(=O)NCC(C)C)cc1 | 103% |
| COc1ccc(C2CCCCC2=O)cc1 (centres undefined) | 106% |
| O=S(=O)(c1ccc(NC(=S)NCc2cccnc2)cc1)N1CCCCC1 | 29% |
| Cc1ccc(NC(=O)c2ccccc2Cl)cc1 | 85% |
| CCCCCCCCNC(=O)C(C)C | 102% |
| N#C/C(=C\c1ccc2c(c1)OCO2)c1ccccc1 | 75.3% |

tested on: MOLT-4 leukemia; experiment: as above; conditions: 10 µM unless noted

| SMILES | growth |
| --- | --- |
| COC(=O)Cc1cc(COC(C)=O)ccc1C | 98.4% |
| Cc1ccc(/C=N/NC(N)=S)s1 | 99.4% |
| Cc1cc(=O)n(Nc2ccccc2)c(O)c1C#N | 103% |
| CN(C)c1ccc(O)c2c1CC1CC3C(N(C)C)C(=O)C(C(N)=O)=C(O)C3(O)C(=O)C1=C2O (centres undefined) | 79.1% |
| C/C(=N\N=C(/C)c1cccc([N+](=O)[O-])c1)c1cccc([N+](=O)[O-])c1 | 102% |
| CC(=O)c1ccc(C)cc1 | 107% |
| O=C1Nc2ccccc2/C1=C\c1ccccc1O | 74.6% |
| CCOC(=O)Nc1nccs1 | 110% |
| Cc1nc(C)c(C(=O)O)cc1C(=O)O | 103% |
| CC(=O)OCC1OC(n2cnc3c(=S)nc(N)[nH]c32)C(OC(C)=O)C1OC(C)=O (centres undefined) | 2.42% (active) |
| CC(CO)(CO)C(=O)O | 108% |
| CCOC(=O)CNC | 103% |
| CC(c1ccccc1)N(C)C (centres undefined) | 84.3% |
| COC1CC(OC(=O)c2ccc([N+](=O)[O-])cc2)C(COC(=O)c2ccc([N+](=O)[O-])cc2)O1 (centres undefined) | 103% |
| Nc1cccc2cccc(O)c12 | 83% |
| CC(CCC#N)(CCC#N)C(=O)c1ccccc1 | 97.8% |

| SMILES | growth |
| --- | --- |
| O=[N+]([O-])c1c(Cl)ncnc1Cl | 112% |
| NS(=O)(=O)c1cc(=O)[nH]c(=O)[nH]1 | 148% |
| COc1ccc2c(Cl)cc(NC(=O)Nc3c(C)cccc3C)nc2c1 | 81.6% |
| Cc1nc(O)cc(=O)[nH]1 | 103% |
| O=C(OC1CCCC1)c1ccccc1Cl | 110% |
| CC(C)c1ccc(C(=O)OCCCl)cc1 | 100% |
| CCCCNC(=O)c1ccc(OCC)cc1 | 105% |
| N#Cc1ccc(OC(=O)Nc2cc(Cl)cc(Cl)c2)cc1 | -14.4% [100 µM] (active) |
| CCOC(=O)C(C#N)=C1CCN(C)CC1 | 58.5% |
| CCOc1ccc(C(=O)NCC(C)C)cc1 | 100% |
| COc1ccc(C2CCCCC2=O)cc1 (centres undefined) | 97.9% |
| O=S(=O)(c1ccc(NC(=S)NCc2cccnc2)cc1)N1CCCCC1 | 47.3% |
| Cc1ccc(NC(=O)c2ccccc2Cl)cc1 | 87.8% |
| Nc1ccccc1SC1CC(=O)N(c2ccc(Cl)c(Cl)c2)C1=O (centres undefined) | 109% |
| CCCCCCCCNC(=O)C(C)C | 107% |
| N#C/C(=C\c1ccc2c(c1)OCO2)c1ccccc1 | 57.8% |
